# Screening data as filed in PubChem BioAssay.
# Tgondii IFNg = T. gondii growth inhibition with IFN-gamma, primary screen, cell-based; 69,000 compounds, 3.8% hits; Toxoplasma gondii growth in IFN-gamma-treated host cells; active compounds read low; activity change, negative = inhibition, % (concentration not given with the values); in the data active = activity change below about -70%, passing the limit was not always enough;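 note: host cells are HeLa cells infected with Toxoplasma gondii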
# Starred values were filed as active, the others as inactive; i = inactive; ! = not active in a repeat. This is one part of a sample in which hits are shown more often than they occur.
SMILES,Tgondii IFNg
Cc1ccc2cccc(N3C(=O)Nc4ccccc4N3O)c2n1,181
Cc1onc(-c2ccccc2)c1CNC(=O)Nc1csc2ccccc12,-98*
CC(C)C(=O)c1cn(-c2nc(CNc3cccnc3)c3ccccn23)cn1,91
O=S(=O)(c1ccc(F)cc1)N1CC[C@H](c2ccccc2)[C@H]2NCCCC[C@H]21,-20
Cc1cnn(Cc2nc(-c3ccc(NC(=O)c4sccc4C)cc3)oc2C)c1,-51
COC(=O)c1c(C)nn(-c2ccccc2)c1-c1cc(C)on1,-1
O=C1C(=O)N2C(=C1C(=O)N1CCCCCC1)c1ccccc1CC21CCCC1,117
COc1ccc(OCC(=O)NCCc2csc(-c3ccc(F)cc3)n2)cc1,51
Fc1cccc(-c2nc3c(c(NC4CC4)n2)CNCC3)c1,-86*
COc1ccc(Nc2nc(-c3nnc(-c4cccc(C)c4)o3)nc3ccccc23)cc1OC,i
Cc1ccc(N2CCCc3sc(C(=O)NCCCN(C)C)nc32)nn1,-6
Nc1nc(=O)n([C@H]2C[C@H](O)[C@@H](CO)O2)cc1F,-89*
CSc1cccc(NC(=O)Cn2ncc3c(N4CCCC4)ncnc32)c1,41
Cc1ccc2c(c1C)-n1cccc1C1(CCN(S(=O)(=O)c3ccc(F)cc3F)CC1)N2,14
Clc1ccc(-c2nc(N3CCC(N4CCCCC4)CC3)c3ccccc3n2)cc1,-33
CCOCC1CN(S(=O)(=O)c2cn(C)cn2)Cc2c1cnn2C (centres undefined),6
Cc1nc(-c2ccc(N3CCN(C(=O)c4cc5ccccc5[nH]4)CC3)nc2)sc1C,92
O=C(c1ccsc1)N1Cc2nccn2CC(CN2CCCC2)C1 (centres undefined),66
CCN(CC)C(=O)c1sc(NC(=O)c2c(OC)cccc2OC)c(C#N)c1C,-83*
CCN1c2cc(C)ccc2-n2cccc2C12CCN(C(=O)NCc1ccccc1)CC2,60
CN1CCCC(CC2c3ccccc3Sc3ccccc32)C1 (centres undefined),-11
Cc1c(-c2ccnc(N)n2)nnn1-c1ccc(Cl)cc1Cl,-109*
CC(C)Oc1ccc2c(=O)c(-c3ccccc3)coc2c1,431
C=CC(=O)Nc1cc2c(Nc3ccc(F)c(Cl)c3)ncnc2cc1C#CC(C)(C)N1CCN(C)CC1,-72*
COc1ccc(-c2nc3c(s2)CN(S(=O)(=O)c2ccc(F)cc2F)CC3)cc1,-95*
SMILES,Tgondii IFNg
Cc1ccc(C)n1NC(=O)c1ccccc1O,-95*
O=C(c1ccc(Br)o1)N1CCC2(CC1)Nc1cc(F)ccc1-n1cccc12,-27
Cc1nc(N2CCN(c3ccccc3)CC2)nc2c1C(=O)CC(c1ccccc1F)C2 (centres undefined),-25
O=C1C[C@@H](c2ccccc2)Oc2cc(O)cc(O)c21,1
Fc1ccc(C2Nc3ccc4ccccc4c3C3=C2CCCC3)cc1 (centres undefined),-105*
CC(C)CC1C(=O)N2CCCC2C2(O)OC(NC(=O)C3C=C4c5cccc6[nH]c(Br)c(c56)CC4N(C)C3)(C(C)C)C(=O)N12 (centres undefined),-12
CCc1cnc(N2CCC3(CCC(=O)N3Cc3ccccc3)CC2)nc1,-4
CCC(C)(C)NC(=O)CN1CCC2(CC1)c1ccccc1[C@@H](OC)[C@@H]2O,5
O=C(NCc1c(Cl)cccc1Sc1ccc(Cl)cc1)c1ccc(Cl)cc1,-102*
c1cc(-c2cnccn2)c2cccnc2c1,-49
O=c1c(Cl)c(-n2cccn2)cnn1-c1ccc(Cl)cc1Cl,56
Clc1cccc(-c2nnc(-c3nc(NCc4cccnc4)c4ccccc4n3)o2)c1,-48
CN(C)C(=O)c1nn(C)c2c1CCN(Cc1nccs1)C2,88
CC#CCN(Cc1ccco1)C(=O)c1cc(C)c(C)c(S(N)(=O)=O)c1,7
CSc1cccc(NC(=O)c2nc(Nc3ccccc3)c3ccccc3n2)c1,-5
Cc1ccc2[nH]nc(C(=O)N3CCCC3c3ccc(Cc4ccccc4F)cn3)c2c1 (centres undefined),-105*
CN1C[C@H]2[C@H](C(=O)Nc3ccccc3)CCS(=O)(=O)[C@H]2C1,100
COc1cc(F)ccc1-c1c(-c2ccccc2)ncn1CCCO,-18
NC(c1ccc2c(c1)OCCO2)c1ccco1 (centres undefined),-23
Cc1cccc(-c2nc(Cn3nnc(-c4nc(-c5ccc(Br)cc5)no4)c3C)c(C)o2)c1,3
CC1=C(C(=O)NCCCN(CC(C)C)CC(C)C)C2(CCN(S(C)(=O)=O)CC2)OC1=O,49
Cc1nc2ncccn2c1C(=O)NCCCc1nc2ccccc2n1C,6
O=C(c1cccnc1-c1cccc(CN2CCOCC2)c1)N1CCCC1,10
CC(C)C1CN(c2ccnc3ccccc23)CCC(=O)N1CC1CC1 (centres undefined),2
COC(=O)c1csc2c(C(F)(F)F)cc(N3CCN(C(=O)c4ccco4)CC3)nc12,-44
SMILES,Tgondii IFNg
C[C@@H]1CN([C@H](C)CO)C(=O)c2cc(NS(=O)(=O)c3cccs3)ccc2O[C@@H](C)CCCCO[C@H]1CN(C)Cc1ccc(Cl)c(Cl)c1,-67
CC(C)(C)OC(=O)N1CCCC1C1CCc2ccccc2C1=O (centres undefined),5
O=C(NC1CCN(CCCCC2(C(=O)NCC(F)(F)F)c3ccccc3-c3ccccc32)CC1)c1ccccc1-c1ccc(C(F)(F)F)cc1,-74*
Cc1cc2cc(NC(=O)C3CC(=O)N(c4ccccc4C)C3)cc(Cl)c2o1 (centres undefined),0
CC1Oc2ccc(NC(=O)c3ccn(C(F)F)n3)cc2NC1=O (centres undefined),37
Cc1cc(Nc2cc(N3CCN(C)CC3)nc(/C=C/c3ccccc3)n2)n[nH]1,-74*
CCCc1nc(NCc2cc(-c3ccccc3)n[nH]2)c2cnn(C)c2n1,-83*
Cc1[nH]c2ccccc2c1CCNC(=O)c1cccs1,29
COc1cccc(S(=O)(=O)Nc2ccc3c(c2)CCC(=O)N3CC(C)C)c1,-52
COCC#Cc1ccc2c(c1)O[C@@H](CN(C)C(=O)C1CCOCC1)[C@@H](C)CN([C@H](C)CO)S2(=O)=O,72
C=C(C)COc1ccccc1C(=O)N1CCC[C@H]1COC,-6
O=C(COc1ccc2c(c1)OCO2)N1CCN(C(=O)c2ccco2)CC1,16
CCOC(=O)Cc1ccc(NC(=O)N2CCC3(CC2)c2cccn2-c2ccc(C)cc2N3CC)cc1,-35
CCOCC12CCCOC1CCN(C(=O)N1CCCC1)C2 (centres undefined),-1
COc1ccccc1Cn1ncc2c1CCCC2NC(=O)c1cc(-c2cccs2)no1 (centres undefined),-77*
CC(=O)N1CCC2(CCCN2)CC1,-35
C[C@@H]1CCCCO[C@H](CN(C)S(=O)(=O)c2ccccc2)[C@H](C)CN([C@@H](C)CO)C(=O)c2cc(NC(=O)Nc3ccc4c(c3)OCO4)ccc2O1,251
CCC(COC(=O)Nc1ccc(Cl)c(Cl)c1)NC(=O)OC(C)C (centres undefined),-31
O=C(Nc1cccc(OCCN2CCOCC2)c1)c1csc2c1CCCC2,14
O=C(CN(C(=O)CCC(=O)Nc1ccccn1)c1ccccc1F)NCCc1ccccc1,-1
CCOCC1CN(Cc2cccs2)Cc2nn(CC3CC3)cc21 (centres undefined),3
Cc1ccc(C(=O)N2CCC3(CCC(COCC4CC4)N3C)CC2)cc1 (centres undefined),-3
